Compounds without any hit were thinned out: in the full panel of roughly 83,000, 20% have a hit.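 Testing used 96-well plates and a 48-hour single-concentration exposure. Example: -40 means 40% of the starting cells died.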 Values without a mark were called inactive. Calls of active or inactive are those of the source. Rule for the calls: active = growth percent below 10; inactive = the rest.
Each compound was assayed on SF-268 CNS (assay: NCI-60 one-dose screen, 48 h (100 = growth as untreated, 0 = no growth, -100 = all killed)). Conditions: 10 µM unless noted.

Structure (SMILES) | growth
O=C1c2ccccc2C(=O)c2c(Nc3ccc(CCO)cc3)ccc(O)c21 | 60.4%
CCOC(=O)c1c(Cl)c2c(n1Cc1ccc(OC)cc1)-c1oncc1CCC2 | 95.9%
Cc1oc2c(c1C(=O)N1CC[C@@H](N)C1)C(=O)c1c(c(O)c3ccccc3c1O)C2=O | 16%
O=C1c2[nH]cc(CN[C@@H]3CCCN3)c2C(=O)c2c1c(O)c1ccccc1c2O | -88.2% (active)
O=C1C(N2CCOCC2)=Cc2cccc3cccc1c23 | 93.8%
COc1ccc(Cn2c(Br)c3c(c2-c2cc(OC)c(OC)c(OC)c2)CCc2sc(N)nc2-3)cc1 | 44.3%
Nc1nc2c(s1)CCc1c-2c(Br)n(Cc2ccccc2)c1Br | 89.1%
COC(=O)/C=C1/CCC2C3CCC4=CC(=O)C(Br)CC4(C)C3C(=O)CC12C (configuration not stated) | 95.6%

Each compound was assayed on SF-295 CNS in the same assay as above. Conditions: 10 µM unless noted.

Structure (SMILES) | growth
O=[N+]([O-])c1cc2c(cc1Br)-c1ccccc1C2 | 93.4%
Clc1ccc(Nc2nc(Nc3ccccc3)nc(Nc3ccc(-c4cc(-c5ccc(Cl)cc5)on4)cc3)n2)cc1 | 54%
Cc1cc(=O)c2c(C)ccc(C)c2[nH]1 | 91.4%
COc1cccc(C2CC(=O)Nc3cc4c(cc32)OCO4)c1OC (configuration not stated) | 84.9%
COc1ccccc1CNCCCCCCCCCCCCN1C(=O)c2ccc3c4c(ccc(c24)C1=O)C(=O)N(CCCCCCCCCCCCNCc1ccccc1OC)C3=O | 49.4%
O=C1C=CC(=O)N1CCCCCCCCCCN1C(=O)C=CC1=O | 73.7%
Cc1ccc(N=c2nc3sc4c(C)ccc(C)c4n3c(N)c2C#N)cc1 | 91.1%
COc1cc2nc(SCc3cc(OC)c(OC)c(OC)c3)n(-c3ccccc3OC)c(=O)c2cc1OC | 73.8%
Cc1nc2nc(C(F)(F)F)[nH]c2nc1C | 78.6%
CC(C)(C)[Si](C)(C)OC1[C@@H](CNC(=O)NC(=O)CCl)O[C@@H](n2cnc3c(N)ncnc32)[C@H]1O[Si](C)(C)C(C)(C)C (some centres not stated) | -57.4% (active)
Fc1ccccc1Nc1ccc2nnc(-c3ccncc3)n2n1 | 112%
NC(=O)c1nc2c([nH]c1=O)CCCC2 | 103%
CCN1CCN(C(=S)SCC(=O)Nc2nc3ccc(OC)cc3s2)CC1 | 121%
O=C(NCc1cccnc1)c1ccc([N+](=O)[O-])o1 | 20.8%
N#CC1=C(N)Oc2cc(N)ccc2C1c1ccc(F)cc1 (configuration not stated) | 72.2%
O=c1[nH]c(-c2ccncc2)nc2sc3c(c12)CCCCCC3 | 53.2%
CC1SC(c2cccc(Oc3ccccc3)c2)N(CCc2cccs2)C1=O (configuration not stated) | -35.6% (active)

Structure (SMILES) | growth
COc1ccc(-c2c(-c3cc4c(c(OC)c3OC)OCO4)noc2N)cc1 | 2.69% (active)
c1ccc(-c2n(Cc3ccc4ccccc4n3)c3ccccc3[n+]2Cc2ccc3ccccc3n2)cc1 | -9.19% (active)
O=S(=O)(Nc1ncccn1)c1ccc(Nc2ccc3nnc(-c4ccncc4)n3n2)cc1 | 100%
CC(=O)c1cc(C)c(OC(=O)c2ccccc2)c(C)c1 | 107%
Oc1ccccc1/C=N/Nc1nc2ccccc2s1 | 27.9%
O=C1NC(=S)S/C1=C\c1cccc([N+](=O)[O-])c1 | 91.3%
Clc1ccccc1Nc1ccc2nnc(-c3ccncc3)n2n1 | 93.9%
COc1cc(CNCCCN2C(=O)c3ccc4c5c(ccc(c35)C2=O)C(=O)N(CCCNCc2cc(OC)c(OC)c(OC)c2)C4=O)cc(OC)c1OC | -50.3% (active)
COc1ccc(OC)c(C2C(C#N)=C(N)Oc3cc(O)ccc32)c1 (configuration not stated) | 83.3%
O=C1c2ccccc2C(=O)c2c(Nc3ccc(CCO)cc3)ccc(O)c21 | 50.2%
CCOC(=O)c1c(Cl)c2c(n1Cc1ccc(OC)cc1)-c1oncc1CCC2 | 99%
Cc1oc2c(c1C(=O)N1CC[C@@H](N)C1)C(=O)c1c(c(O)c3ccccc3c1O)C2=O | 29.9%
O=C1c2[nH]cc(CN[C@@H]3CCCN3)c2C(=O)c2c1c(O)c1ccccc1c2O | 70.5%
O=C1C(N2CCOCC2)=Cc2cccc3cccc1c23 | 112%
COc1ccc(Cn2c(Br)c3c(c2-c2cc(OC)c(OC)c(OC)c2)CCc2sc(N)nc2-3)cc1 | 43.7%
Nc1nc2c(s1)CCc1c-2c(Br)n(Cc2ccccc2)c1Br | 120%
COC(=O)/C=C1/CCC2C3CCC4=CC(=O)C(Br)CC4(C)C3C(=O)CC12C (configuration not stated) | 95.4%
